# Test results as given in PubChem BioAssay (EPA / NIEHS).
# Results filed as inconclusive are left out. Calls of active or inactive are those of the source. Rule for the calls, unless noted: active = hit-call score of the fitted dose curve at least 0.9, where 1 is the maximum; inconclusive = response in the unintended direction; inactive = score below 0.9.
# What was measured:
# [1] = ATG_TAL_CIS: Attagene CIS-FACTORIAL HepG2 Assay for human TAL Basal Promoter (AID 2282966; active = hit-call score of the fitted dose curve at least 0.9, where 1 is the maximum; inactive = score below 0.9;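 note: background control endpoint measuring basal TAL promoter reporter mRNA not a specific factor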); conditions: HepG2 Attagene cis-factorial TAL promoter reporter; actives raise or lower the signal
# Method in brief: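 Background-control endpoint: basal TAL promoter reporter transcripts in transiently transfected HepG2, measured 24 h after dosing. Read-out by RT-PCR with fluorescent primer extension and capillary electrophoresis; gain or loss of signal fitted relative to DMSO.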
# [2] = ATG_TGFb_CIS: Attagene CIS-FACTORIAL HepG2 Assay for human Transforming Growth Factor (TGF) (AID 2282967; active = hit-call score of the fitted dose curve at least 0.9, where 1 is the maximum; inactive = score below 0.9); conditions: HepG2 Attagene CIS TGFb reporter, mRNA transcription; actives raise or lower the signal
# Method in brief: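 Bidirectional fitting relative to DMSO gave the endpoint. Underlying data: reporter mRNA from HepG2 cells carrying transiently transfected cis-regulated reporter constructs, harvested 24 h after dosing and analyzed by RT-PCR and capillary electrophoresis.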
# [3] = ATG_VDRE_CIS: Attagene CIS-FACTORIAL HepG2 Assay for human Vitamin D Receptor Element (VDRE) (AID 2282968; active = hit-call score of the fitted dose curve at least 0.9, where 1 is the maximum; inactive = score below 0.9); conditions: HepG2 VDRE cis-reporter transcription, actives raise or lower the signal
# Method in brief: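 Measures endogenous factor activity through cis-element-driven reporter transcripts in transiently transfected HepG2. Cells are treated 24 h; reporter mRNA is quantified by RT-PCR and capillary electrophoresis; fitting is bidirectional.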
# [4] = target: Estrogen receptor (Homo sapiens) (UniProt P03372); experiment: ATG_ERa_TRANS: Attagene TRANS-FACTORIAL HepG2 Assay for human Estrogen Receptor alpha (ERa) (AID 2282970); conditions: HepG2 Attagene TRANS ERa GAL4 reporter, mRNA
# Method in brief: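 Reporter transcripts were measured 24 h after dosing by RT-PCR with fluorescent primer extension and capillary electrophoresis. The system is transiently transfected HepG2 expressing exogenous NR-Gal4 chimeras driving GAL4-UAS reporters; DMSO is the baseline.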
# [5] = target: Steroid hormone receptor ERR1 (Homo sapiens) (UniProt P11474); experiment: ATG_ERRa_TRANS: Attagene TRANS-FACTORIAL HepG2 Assay for human Estrogen-Related Receptor alpha (ERRa) (AID 2282971); conditions: HepG2 Attagene TRANS reporter, ERRa transactivation
# Method in brief: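 Reporter transcripts from ERRa-Gal4 chimera activity measured in transiently transfected human HepG2 cells 24 hours after dosing, using RT-PCR with 6-FAM primer extension, HpaI digestion and capillary electrophoresis; DMSO is baseline.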
# [6] = target: X-box-binding protein 1 (Homo sapiens) (UniProt P17861); experiment: ATG_Xbp1_CIS: Attagene CIS-FACTORIAL HepG2 Assay for human X-box Binding Protein 1 (XBP1) (AID 2282972; active = hit-call score of the fitted dose curve at least 0.9, where 1 is the maximum; inactive = score below 0.9); conditions: HepG2 XBP1 cis-element reporter, Attagene multiplex; actives raise or lower the signal
# Sequence of X-box-binding protein 1 (Homo sapiens) (P17861 whole entry, looked up): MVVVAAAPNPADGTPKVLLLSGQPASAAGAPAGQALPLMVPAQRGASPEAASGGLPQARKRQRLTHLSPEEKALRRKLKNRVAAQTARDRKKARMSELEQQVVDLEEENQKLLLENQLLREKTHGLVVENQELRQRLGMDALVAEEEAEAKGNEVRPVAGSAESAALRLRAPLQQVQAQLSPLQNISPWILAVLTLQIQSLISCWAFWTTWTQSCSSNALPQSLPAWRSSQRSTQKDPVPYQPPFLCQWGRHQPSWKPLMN
# Method in brief: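 Reporter transcripts were quantified by RT-PCR with fluorescent primer extension and capillary electrophoresis after 24 h chemical exposure. Cells: transiently transfected HepG2 carrying cis-regulated reporter constructs; data fitted bidirectionally relative to DMSO.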
# [7] = target: Oxysterols receptor LXR-alpha (Homo sapiens) (UniProt Q13133); experiment: ATG_LXRa_TRANS: Attagene TRANS-FACTORIAL HepG2 Assay for human Liver X Receptor alpha (LXRa) (AID 2282980); conditions: HepG2 Attagene TRANS reporter, LXRa transactivation
# Sequence of Oxysterols receptor LXR-alpha (Homo sapiens) (Q13133 whole entry, looked up, the tested form may be a part): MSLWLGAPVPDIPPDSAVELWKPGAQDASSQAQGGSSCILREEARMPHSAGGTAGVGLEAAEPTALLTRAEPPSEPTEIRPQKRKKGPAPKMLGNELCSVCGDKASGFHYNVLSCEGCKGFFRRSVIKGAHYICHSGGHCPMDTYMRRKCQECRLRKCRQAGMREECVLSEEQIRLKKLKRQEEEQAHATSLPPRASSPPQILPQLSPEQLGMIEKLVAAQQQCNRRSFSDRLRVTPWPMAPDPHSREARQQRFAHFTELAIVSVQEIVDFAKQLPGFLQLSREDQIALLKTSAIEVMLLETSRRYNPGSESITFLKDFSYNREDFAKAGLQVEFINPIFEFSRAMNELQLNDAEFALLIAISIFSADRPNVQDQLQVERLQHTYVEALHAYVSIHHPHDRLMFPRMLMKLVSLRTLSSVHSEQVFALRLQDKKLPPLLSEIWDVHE
# Method in brief: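 Chemical-induced reporter mRNA measured by RT-PCR with fluorescent labelling and capillary electrophoresis after 24 h dosing of transiently transfected HepG2 cells expressing exogenous NR-Gal4 chimeras; increases scored against DMSO baseline.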
# [8] = target: Hepatocyte nuclear factor 4-alpha (Homo sapiens) (UniProt P41235); experiment: ATG_HNF4a_TRANS: Attagene TRANS-FACTORIAL HepG2 Assay for human Hepatocyte Nuclear Factor 4 alpha (HNF4a) (AID 2282982); conditions: HepG2 HNF4a transactivation reporter, mRNA readout
# Sequence of Hepatocyte nuclear factor 4-alpha (Homo sapiens) (P41235 whole entry, looked up): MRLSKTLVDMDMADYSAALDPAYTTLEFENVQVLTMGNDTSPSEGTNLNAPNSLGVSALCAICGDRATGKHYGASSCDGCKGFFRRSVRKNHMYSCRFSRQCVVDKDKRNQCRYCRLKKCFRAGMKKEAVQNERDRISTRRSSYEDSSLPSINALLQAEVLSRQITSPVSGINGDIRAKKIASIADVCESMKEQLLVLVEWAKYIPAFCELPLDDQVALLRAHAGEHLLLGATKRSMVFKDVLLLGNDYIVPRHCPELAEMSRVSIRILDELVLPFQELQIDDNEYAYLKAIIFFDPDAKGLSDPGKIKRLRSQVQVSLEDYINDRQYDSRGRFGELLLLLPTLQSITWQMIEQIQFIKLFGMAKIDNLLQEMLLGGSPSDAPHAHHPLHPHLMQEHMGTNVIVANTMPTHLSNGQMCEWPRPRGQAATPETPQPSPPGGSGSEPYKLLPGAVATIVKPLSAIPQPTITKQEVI
# Method in brief: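 Multiplexed reporter assay: transfected HepG2, 24 h exposure, total RNA → oligo(dT) RT → PCR → 6-FAM extension → HpaI digest → CE fluorescence. DMSO = negative control.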
# [9] = ATG_M_06_TRANS: Attagene TRANS-FACTORIAL HepG2 Assay for M06 Transcription Factor (Internal Marker) (AID 2282983); conditions: HepG2 Attagene TRANS M06 internal marker reporter
# Method in brief: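 Background-control reporter readout: after 24 h chemical exposure of transiently transfected HepG2 (GAL4-UAS reporter units), mRNA quantified by RT-PCR with fluorescent labeling and capillary electrophoresis. Gain-of-signal fitting against DMSO baseline.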
# [10] = ATG_M_32_TRANS: Attagene TRANS-FACTORIAL HepG2 Assay for M32 Transcription Factor (Internal Marker) (AID 2282984); conditions: HepG2 Attagene TRANS M32 internal marker reporter
# Method in brief: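 Cell-based TRANS-format assay in HepG2: exogenous chimeric GAL4 reporter units transiently expressed, compounds applied 24 h. Reporter mRNA detected by RT-PCR plus capillary electrophoresis; this readout is an internal background marker.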
# [11] = target: Transcriptional activator Myb (Homo sapiens) (UniProt P10242); experiment: ATG_Myb_CIS: Attagene CIS-FACTORIAL HepG2 Assay for human Myeloblastosis (Myb) Proto-Oncogene Transcription Factor (AID 2282986; active = hit-call score of the fitted dose curve at least 0.9, where 1 is the maximum; inactive = score below 0.9); conditions: HepG2 Attagene CIS-FACTORIAL Myb reporter transcription; actives raise or lower the signal
# Sequence of Transcriptional activator Myb (Homo sapiens) (P10242 whole entry, looked up): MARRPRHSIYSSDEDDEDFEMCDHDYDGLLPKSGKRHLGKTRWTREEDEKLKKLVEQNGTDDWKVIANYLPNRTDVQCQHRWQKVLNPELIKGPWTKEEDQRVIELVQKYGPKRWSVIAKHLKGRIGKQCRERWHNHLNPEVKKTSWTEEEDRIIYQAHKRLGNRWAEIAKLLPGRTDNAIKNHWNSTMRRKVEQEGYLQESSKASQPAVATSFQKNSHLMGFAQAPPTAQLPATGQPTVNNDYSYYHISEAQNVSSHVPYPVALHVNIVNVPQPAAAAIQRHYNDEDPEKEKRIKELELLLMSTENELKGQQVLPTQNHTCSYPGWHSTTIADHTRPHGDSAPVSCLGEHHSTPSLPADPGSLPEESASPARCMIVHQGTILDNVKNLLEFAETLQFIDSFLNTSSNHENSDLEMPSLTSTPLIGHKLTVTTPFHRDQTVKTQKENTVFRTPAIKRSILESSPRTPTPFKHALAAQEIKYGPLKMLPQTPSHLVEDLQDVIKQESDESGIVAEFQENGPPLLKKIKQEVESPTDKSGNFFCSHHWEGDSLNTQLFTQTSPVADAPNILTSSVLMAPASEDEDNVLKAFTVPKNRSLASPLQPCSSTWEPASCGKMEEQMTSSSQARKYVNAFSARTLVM
# Method in brief: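 Transiently transfected HepG2 cells, treated 24 h. Reporter mRNA quantified by RT-PCR/capillary electrophoresis; bidirectional fit relative to DMSO.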
# [12] = target: Nuclear respiratory factor 1 (Homo sapiens) (UniProt Q16656); experiment: ATG_NRF1_CIS: Attagene CIS-FACTORIAL HepG2 Assay for human Nuclear Respiratory Factor 1 (NRF1) Orphan Gene (AID 2282987; active = hit-call score of the fitted dose curve at least 0.9, where 1 is the maximum; inactive = score below 0.9); conditions: HepG2 NRF1 cis-element reporter, Attagene multiplex; actives raise or lower the signal
# Sequence of Nuclear respiratory factor 1 (Homo sapiens) (Q16656 whole entry, looked up, the tested form may be a part): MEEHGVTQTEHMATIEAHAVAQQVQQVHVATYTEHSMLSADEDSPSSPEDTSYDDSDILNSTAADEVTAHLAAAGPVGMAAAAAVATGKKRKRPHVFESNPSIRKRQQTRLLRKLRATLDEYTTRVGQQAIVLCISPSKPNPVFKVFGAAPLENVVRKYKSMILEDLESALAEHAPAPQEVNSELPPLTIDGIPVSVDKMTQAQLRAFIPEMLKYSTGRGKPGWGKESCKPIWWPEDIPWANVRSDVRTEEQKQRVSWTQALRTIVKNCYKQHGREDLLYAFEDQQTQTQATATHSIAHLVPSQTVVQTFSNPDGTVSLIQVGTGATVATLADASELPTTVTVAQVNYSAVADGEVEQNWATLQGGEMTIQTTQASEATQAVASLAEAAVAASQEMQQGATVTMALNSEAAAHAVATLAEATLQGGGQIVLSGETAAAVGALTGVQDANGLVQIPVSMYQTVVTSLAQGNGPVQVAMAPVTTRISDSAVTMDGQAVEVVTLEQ
# Method in brief: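 Cells (HepG2, transient MRTU transfection) are exposed to compound for 24 h, then RNA isolated and reporter mRNA amplified and fluorescently labelled. Fragments are separated by capillary electrophoresis; signal change is fitted bidirectionally relative to DMSO.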
# [13] = target: Nuclear receptor subfamily 1 group I member 3 (Homo sapiens) (UniProt Q14994); experiment: ATG_CAR_TRANS: Attagene TRANS-FACTORIAL HepG2 Assay for human Constitutive Androstane Receptor (CAR) (AID 2282969); conditions: HepG2 Attagene TRANS-FACTORIAL CAR reporter;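 note: activators raise reporter mRNA above DMSO so AC50 marks induction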
# Sequence of Nuclear receptor subfamily 1 group I member 3 (Homo sapiens) (Q14994 whole entry, looked up, the tested form may be a part): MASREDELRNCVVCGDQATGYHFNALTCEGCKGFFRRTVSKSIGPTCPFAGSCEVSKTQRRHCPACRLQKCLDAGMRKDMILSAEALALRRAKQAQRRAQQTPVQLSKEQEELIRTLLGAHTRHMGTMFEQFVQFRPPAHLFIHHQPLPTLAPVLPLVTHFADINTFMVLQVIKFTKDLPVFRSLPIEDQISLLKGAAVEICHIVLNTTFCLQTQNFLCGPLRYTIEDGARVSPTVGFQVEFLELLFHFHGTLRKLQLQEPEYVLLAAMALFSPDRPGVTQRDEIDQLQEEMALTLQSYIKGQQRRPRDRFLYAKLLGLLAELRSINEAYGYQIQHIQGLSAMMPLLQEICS
# Method in brief: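 Signal is reporter mRNA induction relative to DMSO, measured 24 h after dosing by RT-PCR with fluorescent primer extension and capillary electrophoresis. Human HepG2 liver cells carried transiently transfected chimeric NR-Gal4/GAL4-UAS reporter constructs.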
# [14] = target: Nuclear receptor subfamily 4 group A member 2 (Homo sapiens) (UniProt P43354); experiment: ATG_NURR1_TRANS: Attagene TRANS-FACTORIAL HepG2 Assay for human Nuclear Receptor Related Protein 1 (NURR1) (AID 2282985); conditions: HepG2 Attagene TRANS reporter, mRNA readout
# Sequence of Nuclear receptor subfamily 4 group A member 2 (Homo sapiens) (P43354 whole entry, looked up, the tested form may be a part): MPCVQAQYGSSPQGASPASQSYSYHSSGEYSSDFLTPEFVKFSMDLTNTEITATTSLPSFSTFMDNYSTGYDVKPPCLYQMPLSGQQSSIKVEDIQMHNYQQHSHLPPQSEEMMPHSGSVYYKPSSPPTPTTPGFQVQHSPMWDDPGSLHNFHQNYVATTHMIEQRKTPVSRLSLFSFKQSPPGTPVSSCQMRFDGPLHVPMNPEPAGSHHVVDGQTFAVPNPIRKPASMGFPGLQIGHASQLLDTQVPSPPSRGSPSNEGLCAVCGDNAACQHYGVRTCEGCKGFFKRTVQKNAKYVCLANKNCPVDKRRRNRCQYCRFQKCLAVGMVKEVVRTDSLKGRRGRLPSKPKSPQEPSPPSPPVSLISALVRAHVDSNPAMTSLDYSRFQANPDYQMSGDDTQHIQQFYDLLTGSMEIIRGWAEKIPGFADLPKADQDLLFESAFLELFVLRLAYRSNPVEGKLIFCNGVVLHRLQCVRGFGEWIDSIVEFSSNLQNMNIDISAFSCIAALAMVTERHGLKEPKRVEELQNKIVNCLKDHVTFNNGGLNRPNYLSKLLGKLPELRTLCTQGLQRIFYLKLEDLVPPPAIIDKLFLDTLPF
# Method in brief: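 Measures transcriptional activation by an exogenous NR-Gal4 chimera in transfected HepG2 liver cells. After 24 h, reporter RNA is reverse-transcribed, amplified and resolved by capillary electrophoresis; DMSO defines baseline.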
# [15] = ATG_M_19_TRANS: Attagene TRANS-FACTORIAL HepG2 Assay for M19 Transcription Factor (Internal Marker) (AID 2282974); conditions: HepG2 Attagene TRANS-FACTORIAL M19 internal marker reporter
# Method in brief: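 Reporter mRNA induction was measured in transfected HepG2 cells 24 h after dosing. Endpoint fitted upward relative to DMSO and serves as a background control within the multiplexed TRANS panel.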
# [16] = target: Glucocorticoid receptor (Homo sapiens) (UniProt P04150); experiment: ATG_GR_TRANS: Attagene TRANS-FACTORIAL HepG2 Assay for human Glucocorticoid Receptor (GR) (AID 2282978); conditions: HepG2 Attagene TRANS GR reporter, mRNA transcription;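 note: activators score as hits since higher reporter transcript over DMSO is fitted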
# Sequence of Glucocorticoid receptor (Homo sapiens) (P04150 whole entry, looked up, the tested form may be a part): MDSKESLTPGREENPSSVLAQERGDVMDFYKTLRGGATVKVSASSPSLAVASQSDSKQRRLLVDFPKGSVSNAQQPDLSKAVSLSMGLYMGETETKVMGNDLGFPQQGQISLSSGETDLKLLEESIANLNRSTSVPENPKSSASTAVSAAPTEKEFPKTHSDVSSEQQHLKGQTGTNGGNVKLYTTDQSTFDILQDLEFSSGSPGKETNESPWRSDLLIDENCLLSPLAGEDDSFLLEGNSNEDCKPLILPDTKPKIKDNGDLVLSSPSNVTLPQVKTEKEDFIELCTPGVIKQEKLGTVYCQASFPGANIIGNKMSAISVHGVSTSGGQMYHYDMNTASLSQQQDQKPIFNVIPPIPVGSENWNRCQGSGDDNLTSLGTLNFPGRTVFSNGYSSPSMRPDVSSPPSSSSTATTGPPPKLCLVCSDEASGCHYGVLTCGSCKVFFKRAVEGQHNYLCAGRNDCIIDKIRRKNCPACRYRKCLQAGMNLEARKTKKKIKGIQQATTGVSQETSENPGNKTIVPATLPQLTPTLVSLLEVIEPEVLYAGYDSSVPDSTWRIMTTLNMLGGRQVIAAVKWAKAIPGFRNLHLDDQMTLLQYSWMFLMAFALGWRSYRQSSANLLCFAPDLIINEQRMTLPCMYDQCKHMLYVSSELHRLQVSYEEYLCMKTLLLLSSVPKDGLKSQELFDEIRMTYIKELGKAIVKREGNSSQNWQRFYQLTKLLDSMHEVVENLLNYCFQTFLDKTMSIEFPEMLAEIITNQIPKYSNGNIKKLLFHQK
# Method in brief: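 Reporter transcript levels, detected by fluorescence after RT-PCR and capillary electrophoresis, served as the endpoint. HepG2 cells bearing transfected GAL4-UAS reporters responsive to NR-GAL4 chimeras were incubated with compound 24 h; DMSO defined baseline.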
# [17] = target: Bile acid receptor (Homo sapiens) (UniProt Q96RI1); experiment: ATG_FXR_TRANS: Attagene TRANS-FACTORIAL HepG2 Assay for Farnesoid X Receptor (FXR) (AID 2282979); conditions: HepG2 Attagene TRANS FXR-GAL4 reporter transcription;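 note: hits raise reporter mRNA above DMSO so AC50 marks FXR activation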
# Sequence of Bile acid receptor (Homo sapiens) (Q96RI1 whole entry, looked up, the tested form may be a part): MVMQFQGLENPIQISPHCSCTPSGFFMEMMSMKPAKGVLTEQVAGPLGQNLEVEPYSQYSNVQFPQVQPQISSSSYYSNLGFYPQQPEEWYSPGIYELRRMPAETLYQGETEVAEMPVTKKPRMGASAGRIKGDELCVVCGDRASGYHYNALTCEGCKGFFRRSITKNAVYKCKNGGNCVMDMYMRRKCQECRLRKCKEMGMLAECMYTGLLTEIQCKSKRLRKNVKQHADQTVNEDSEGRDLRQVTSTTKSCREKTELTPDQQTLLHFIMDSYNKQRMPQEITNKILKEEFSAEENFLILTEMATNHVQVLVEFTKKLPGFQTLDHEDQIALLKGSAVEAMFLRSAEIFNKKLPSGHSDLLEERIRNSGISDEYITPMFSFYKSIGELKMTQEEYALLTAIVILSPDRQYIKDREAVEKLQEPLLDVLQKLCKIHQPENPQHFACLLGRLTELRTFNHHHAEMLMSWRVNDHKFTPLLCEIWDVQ
# Method in brief: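 Reporter transcripts from transfected HepG2 cells were measured 24 h after dosing, using RT-PCR with capillary electrophoresis of 6-FAM-labelled fragments. The read-out reflects activity of exogenous FXR-Gal4 chimera on GAL4-UAS units, with induction relative to DMSO.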
# [18] = target: Oxysterols receptor LXR-beta (Homo sapiens) (UniProt P55055); experiment: ATG_LXRb_TRANS: Attagene TRANS-FACTORIAL HepG2 Assay for human Liver X Receptor beta (LXRb) (AID 2282981); conditions: HepG2 Attagene TRANS GAL4-LXRb reporter, mRNA
# Sequence of Oxysterols receptor LXR-beta (Homo sapiens) (P55055 whole entry, looked up, the tested form may be a part): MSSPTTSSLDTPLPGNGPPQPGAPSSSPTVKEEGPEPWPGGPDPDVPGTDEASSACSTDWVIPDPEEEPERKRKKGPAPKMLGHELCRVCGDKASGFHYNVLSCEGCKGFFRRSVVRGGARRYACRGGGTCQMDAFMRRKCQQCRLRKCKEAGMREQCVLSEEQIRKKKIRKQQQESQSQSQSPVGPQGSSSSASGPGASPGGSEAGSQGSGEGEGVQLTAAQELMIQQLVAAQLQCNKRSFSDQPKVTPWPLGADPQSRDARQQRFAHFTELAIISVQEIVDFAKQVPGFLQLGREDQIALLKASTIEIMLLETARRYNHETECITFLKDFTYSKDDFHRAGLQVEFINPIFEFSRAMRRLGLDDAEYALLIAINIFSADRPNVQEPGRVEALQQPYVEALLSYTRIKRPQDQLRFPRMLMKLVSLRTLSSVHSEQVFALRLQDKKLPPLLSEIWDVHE
# Method in brief: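 After 24 h of chemical treatment, transfected HepG2 cells yield total RNA; reporter cDNA is PCR-amplified, FAM-labelled, HpaI-cut and run on capillary electrophoresis. Signal reflects chimeric LXRb-Gal4 activity on GAL4-UAS reporters.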
# [19] = ATG_GAL4_TRANS: Attagene TRANS-FACTORIAL HepG2 Assay for GAL4 (Internal Marker) (AID 2282976); conditions: HepG2 Attagene TRANS GAL4 internal marker reporter
# Method in brief: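 In transfected human HepG2 liver cells dosed 24 h, GAL4 reporter mRNA serves as a baseline marker. Detection by RT-PCR with fluorescent capillary electrophoresis, activity fitted upward relative to DMSO.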
# [20] = target: Estrogen-related receptor gamma (Homo sapiens) (UniProt P62508); experiment: ATG_ERRg_TRANS: Attagene TRANS-FACTORIAL HepG2 Assay for human Estrogen-Related Receptor gamma (ERRg) (AID 2282977); conditions: HepG2 Attagene TRANS reporter, ERRg transactivation;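 note: hits increase reporter signal over DMSO so potencies reflect activators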
# Method in brief: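 Readout: fluorescent reporter-mRNA fragments resolved by capillary electrophoresis after RT-PCR and HpaI cut. Cells: transiently transfected HepG2 carrying GAL4-UAS reporters driven by exogenous NR-Gal4 chimeras, dosed 24 h. Activity fitted upward relative to DMSO baseline.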
smiles,measurement,setting,value
COC(=O)C=C(C)CCC=C(C)C,outcome,[1],inactive
same,outcome,[2],inactive
same,AC50,[3],10.5 µM (active)
same,outcome,[4],inactive
same,outcome,[5],inactive
same,outcome,[6],inactive
same,outcome,[7],inactive
same,outcome,[8],inactive
same,outcome,[9],inactive
same,outcome,[10],inactive
same,outcome,[11],inactive
same,outcome,[12],inactive
COc1cccc(OC)c1O,outcome,[1],inactive
same,outcome,[2],inactive
same,outcome,[3],inactive
same,outcome,[13],inactive
same,outcome,[6],inactive
same,outcome,[7],inactive
same,outcome,[9],inactive
same,outcome,[14],inactive
same,outcome,[11],inactive
same,outcome,[12],inactive
CCOc1ccc(N=Nc2ccc(C=Cc3ccc(N=Nc4ccc(OCC)cc4)cc3S(=O)(=O)O)c(S(=O)(=O)O)c2)cc1,outcome,[1],inactive
same,outcome,[2],inactive
same,outcome,[3],inactive
same,outcome,[13],inactive
same,outcome,[6],inactive
same,outcome,[15],inactive
same,outcome,[7],inactive
same,outcome,[8],inactive
same,outcome,[9],inactive
same,outcome,[10],inactive
same,outcome,[11],inactive
CC(=O)c1c(C)c([N+](=O)[O-])c(C(C)(C)C)c([N+](=O)[O-])c1C,outcome,[1],inactive
same,AC50,[2],100 µM (active)
same,AC50,[3],4.01 µM (active)
same,outcome,[13],inactive
same,outcome,[6],inactive
same,outcome,[16],inactive
same,outcome,[17],inactive
same,outcome,[18],inactive
same,outcome,[8],inactive
same,outcome,[9],inactive
same,AC50,[14],10.2 µM (active)
same,outcome,[11],inactive
same,outcome,[12],inactive
c1ccc(Oc2ccccc2)cc1,outcome,[1],inactive
same,outcome,[2],inactive
same,outcome,[3],inactive
same,outcome,[13],inactive
same,outcome,[6],inactive
same,outcome,[15],inactive
same,outcome,[16],inactive
same,outcome,[18],inactive
same,outcome,[8],inactive
same,outcome,[10],inactive
same,outcome,[14],inactive
same,outcome,[11],inactive
same,outcome,[12],inactive
CC1(C)CCC[C@]2(C)[C@H]3CCO[C@]3(C)CC[C@@H]12,outcome,[1],inactive
same,outcome,[2],inactive
same,outcome,[3],inactive
same,outcome,[13],inactive
same,outcome,[6],inactive
same,outcome,[19],inactive
same,outcome,[7],inactive
same,outcome,[9],inactive
same,outcome,[10],inactive
same,outcome,[11],inactive
same,outcome,[12],inactive
CCCCC(CC)(CO)CO,outcome,[1],inactive
same,outcome,[2],inactive
same,outcome,[3],inactive
same,outcome,[13],inactive
same,outcome,[6],inactive
same,outcome,[15],inactive
same,outcome,[19],inactive
same,outcome,[11],inactive
same,outcome,[12],inactive
CCN(CCC#N)c1ccc(N=Nc2ccc([N+](=O)[O-])cc2)cc1,outcome,[1],inactive
same,outcome,[2],inactive
same,outcome,[3],inactive
same,outcome,[13],inactive
same,outcome,[6],inactive
same,outcome,[19],inactive
same,outcome,[17],inactive
same,outcome,[9],inactive
same,outcome,[10],inactive
same,outcome,[11],inactive
same,outcome,[12],inactive
O=C1c2ccccc2C(=O)c2c(O)ccc(O)c21,outcome,[1],inactive
same,outcome,[2],inactive
same,outcome,[3],inactive
same,outcome,[13],inactive
same,outcome,[6],inactive
same,outcome,[15],inactive
same,outcome,[20],inactive
same,outcome,[17],inactive
same,outcome,[7],inactive
same,outcome,[18],inactive
same,outcome,[8],inactive
same,outcome,[9],inactive
same,outcome,[10],inactive
same,outcome,[14],inactive
same,outcome,[11],inactive
same,outcome,[12],inactive
CC(C)(C)C1=CC(=O)C(C(C)(C)C)=CC1=O,outcome,[1],inactive
same,outcome,[2],inactive
same,AC50,[3],19.7 µM (active)
same,AC50,[13],20.1 µM (active)
same,outcome,[6],inactive
same,outcome,[20],inactive
same,outcome,[17],inactive
same,outcome,[7],inactive
same,outcome,[18],inactive
same,outcome,[9],inactive
same,AC50,[14],74 µM (active)
same,outcome,[11],inactive
same,outcome,[12],inactive
CC(=O)O[C@@H]1CC2CCC1(C)C2(C)C (stereo partly drawn),outcome,[1],inactive
same,outcome,[2],inactive
same,outcome,[3],inactive
same,outcome,[13],inactive
same,outcome,[6],inactive
same,outcome,[15],inactive
same,outcome,[19],inactive
same,outcome,[17],inactive
same,outcome,[7],inactive
same,outcome,[18],inactive
same,outcome,[8],inactive
same,outcome,[10],inactive
same,outcome,[14],inactive
same,outcome,[11],inactive
